{"source": "PubChem BioAssay (NCATS)", "note": "Inconclusive results are not listed. The source made the active and inactive calls. Calls follow the shape of the dose curve; as a rule, active = well fitted curve in the direction sought with a large enough effect in the signal ratio; inconclusive = small, poorly fitted or top-dose-only effect, or effect the other way, or a change in a side signal; inactive = no such curve, though single readings can be large or run the other way; the % refers to the signal ratio.", "data": [{"assay": "Validation of Assay for Modulators of Lamin A Splicing (AID 1459);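 also: cells exposed to compound for two days before reading; 0% is about no effect; ratio rise marks activators and ratio drop marks inhibitors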", "details": "Lamin A splicing dual RFP/GFP fluorescence reporter; series mostly up to 9.22 µM; ratio change, both ways: at the top concentration", "text": "Hutchinson-Gilford Progeria Syndrome (HGPS) is a pediatric premature aging disease caused by a spontaneous mutation in the lamin A/C (LMNA) gene. The mutation activates a cryptic splice site in the LMNA pre-mRNA which results in production of a pre-lamin A protein that cannot be processed properly. The mutant protein accumulates in the nucleus and negatively affects numerous cellular functions. Correction of the splicing defect in HGPS patient cells using a targeted oligonucleotide (exo11) leads to reversal of the cellular disease phenotypes. To identify small molecule modulators of aberrant LMNA splicing, a homogenous assay was constructed in HeLa cells that used a GFP containing minigene to report on correction of aberrant splicing in lamin A and a RFP (DsRed2) to report on cell viability, uniformity and nonspecific effects on the assay signal. This assay was adapted to laser-scanning microplate cytometry (Acumen, TTP Labtech) where miniaturization of the assay to a 1,536-well plate format was possible.\nBowen, W. P.; Wylie, P. G. Application of Laser-Scanning Fluorescence Microplate Cytometry in High Content Screening. Assay Drug Dev Technol 2006;4:209-221.\nScaffidi P, Misteli T. Reversal of the cellular phenotype in the premature aging disease Hutchinson-Gilford progeria syndrome. Nat. Med. 2005;11:440-445.\nNCGC Assay Protocol Summary:\nReagents/Controls: Stable clones expressing DsRed2 and lamin A-EGFP were generated by Cell and Molecular Technologies in S3 HeLa cells.\nHeLa cells were prepared for the assay when they were 70-90% confluent. The cells were counted and resuspended in Opti-MEM I (no phenol red; Gibco), 2% FBS, 1% penicillin/ streptomycin (Gibco) at concentration of 120 cells/uL concentration. The suspension was passed through a Falcon basket filter with pore size 40um (Beckton Dickson).\nControl titrations: column […] 1536-well plate contained a sixteen point titration (1:2 dilutions) in duplicate of ancitabine (Sigma: A8598) beginning at 40 uM final concentration. Column 2 contained a sixteen point titration (1:2 dilutions) of cycloheximide beginning at 1.4 mM final concentration. Column 3 contained ancitabine at 40 uM and column 4 contained was the vehicle control (0.5% DMSO final concentration).\n5 uL of HeLa cells were plated in Aurora LoBase black clear bottom (cyclic-olefin polymer) 1536-well plates at a final density of 600 cells/well. Controls and library compounds were added with a 1536-well pin array using the Kalypsys pin-tool. The plates were then incubated for 48 hrs in a cell-culture incubator (37 °C; 5% CO2, 98% humidity). Following incubation the plates were read on the Acumen Explorer using the 488 nm laser. Data was collected on objects between 10 and 100 um in size. Cell objects were defined by a 15 um width x 10 um depth filter. The ratio of the total object intensity in PMT1 (500-530 nm emission; GFP) over PMT3 (575-640 nm emission; RFP) was calculated for analysis.\nKeywords: NIH Roadmap, MLSCN, MLI, MLSMR, qHTS, NCGC, lamin A, Progeria, RNA splicing.", "values": [{"smiles": "Cc1oncc1C(=O)Nc1ccc(C(F)(F)F)cc1", "ratio change, both ways": "-7.29% (inactive)"}, {"smiles": "Cc1cnc(NC(=O)C2=C(O)c3ccccc3S(=O)(=O)N2C)s1", "ratio change, both ways": "-7.75% (inactive)"}, {"smiles": "Nc1ccc(S(=O)(=O)Nc2ccnn2-c2ccccc2)cc1", "ratio change, both ways": "-3.56% (inactive)"}, {"smiles": "CCOC(=O)C1=C[C@]2(CC)CCCN3CCc4c(n1c1ccccc41)[C@@H]32", "ratio change, both ways": "-11.2% (inactive)"}, {"smiles": "NC[C@H](O)c1ccc(O)c(O)c1", "ratio change, both ways": "-6.72% (inactive)"}, {"smiles": "CCC(C)N(C)C(=O)c1cc2ccccc2c(-c2ccccc2Cl)n1", "note": "(stereo unspecified)", "ratio change, both ways": "11.2% (inactive)"}, {"smiles": "N[C@@H]1CONC1=O", "ratio change, both ways": "-8.48% (inactive)"}, {"smiles": "Cc1ccc(N(CC2=NCCN2)c2cccc(O)c2)cc1", "ratio change, both ways": "7.3% (inactive)"}, {"smiles": "CCN(CC)CCCC(C)Nc1ccnc2cc(Cl)ccc12", "note": "(stereo unspecified)", "ratio change, both ways": "-9.49% (inactive)"}, {"smiles": "NCCCC(N)(C(=O)O)C(F)F", "note": "(stereo unspecified)", "ratio change, both ways": "-2.59% (inactive)"}, {"smiles": "O=C1CCC(N2C(=O)c3ccccc3C2=O)C(=O)N1", "note": "(stereo unspecified)", "ratio change, both ways": "-7.18% (inactive)"}, {"smiles": "CCCCNc1cc(C(=O)O)cc(S(N)(=O)=O)c1Oc1ccccc1", "ratio change, both ways": "3.23% (inactive)"}, {"smiles": "N=c1nc(N2CCCCC2)cc(N)n1O", "ratio change, both ways": "-9.31% (inactive)"}, {"smiles": "NCCc1ccc(O)c(O)c1", "ratio change, both ways": "9.34% (inactive)"}, {"smiles": "NS(=O)(=O)c1cc2c(cc1Cl)NC=NS2(=O)=O", "ratio change, both ways": "-4.58% (inactive)"}, {"smiles": "CC(=O)Oc1ccccc1C(=O)O", "ratio change, both ways": "-6.91% (inactive)"}]}]}
